# From PubChem BioAssay AID2284166 (EPA ToxCast)
# Inconclusive results are not listed. Calls of active or inactive are those of the source. How the source made its calls: active means hit-call score of the fitted dose curve at least 0.9, where 1 is the maximum; inactive means score below 0.9.
# Target: Neuropeptide Y receptor type 2 (Homo sapiens) (UniProt P49146)
# Test: ERF_FR_GPCR_hNPY2R: Eurofins (ERF) G Protein-Coupled Receptor (GPCR) Radioligand Binding LeadHunter Assay for human Neuropeptide Y Receptor Y2 Agoniam
# Procedure: ERF_FR_GPCR_hNPY2R is a biochemical, single-readout assay that uses extracted gene-proteins in a cell-free assay. Measurements were taken 1 hour after chemical dosing in a 96-well plate. See Y2 Human Neuropeptide Y GPCR Binding (Agonist Radioligand) Assay, Cerep.ERF_FR_GPCR_hNPY2R is an assay component calculated from the ERF_FR_GPCR_hNPY2R assay. It is designed to measure radioligand binding using a type of binding reporter as detected by scintillation counting with radiometry technology.Data from the assay component ERF_FR_GPCR_hNPY2R was analyzed at the assay endpoint, ERF_FR_GPCR_hNPY2R, in the positive analysis fitting direction relative to DMSO as the negative control and baseline of activity. Using a type of binding reporter, gain-of-signal activity can be used to understand changes in binding as they relate to gene NPY2R. To generalize the intended target to other relatable targets, this assay endpoint is annotated to the gpcr intended target family, where the subfamily is neuropeptide Y.
# Human cells are incubated for 60 minutes at 37 C with [125I]peptide YY ligand (0.015 nM) and NYP as control inhibitor. Test Sample Requirements: Minimum for 1) Screen: 60 ul of 10 mM stock -OR- 1 mg (pre-weighed) for 10 uM final testing. 2) Dose Response: 90 ul of 10 mM stock -OR- 1 mg (pre-weighed) for a top concentration at 10 uM.
# Neuropeptide Y receptor type 2 (Homo sapiens), sequence (P49146 whole entry, looked up): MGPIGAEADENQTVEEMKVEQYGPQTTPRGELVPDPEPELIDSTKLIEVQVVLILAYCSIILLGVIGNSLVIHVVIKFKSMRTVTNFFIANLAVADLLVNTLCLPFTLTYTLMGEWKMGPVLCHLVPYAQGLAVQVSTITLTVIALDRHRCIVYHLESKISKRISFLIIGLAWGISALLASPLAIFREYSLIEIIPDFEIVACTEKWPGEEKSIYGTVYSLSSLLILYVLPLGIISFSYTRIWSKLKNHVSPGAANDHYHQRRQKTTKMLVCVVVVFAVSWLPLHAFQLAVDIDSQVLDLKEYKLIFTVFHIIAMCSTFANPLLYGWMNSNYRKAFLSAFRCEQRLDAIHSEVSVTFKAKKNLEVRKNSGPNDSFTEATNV
row,SMILES,outcome
1,O=C(/C=C/c1ccc(O)cc1)CC(=O)/C=C/c1ccc(O)cc1,inactive
